Shown are actives, neighbours in structure and some others; about 3.5% of the full set was active somewhere.
FBW7 act: activators of human E3 ligase FBW7. Q969H0. actives 0.13% (n = 650,000). normalized activity (activation), % at 26.1 µM. AID 1259310. AlphaScreen FBW7–phospho-cyclin E peptide binding, activator screen; in the data active means normalized activity above about 1.9%;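 further: purified mutant Fbw7 with reduced substrate affinity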
GPR151 ag: human GPR151 activation; Q8TDV0; PathHunter beta-arrestin GPR151 cells, luminescence; activation, % at 11.2 µM; actives 1% (n = 650,000); in the data active means activation above about 4.9%
TEAD-YAP inh: TEAD-YAP interaction inhibition. inhibition, % at 9.12 µM. HEK-TIYL cells, TEAD-Gal4/YAP UAS-luciferase luminescence. actives 1.4% (n = 640,000); in the data active means inhibition above about 32%
MITF inh: human MITF inhibition, primary screen. O75030. AlphaScreen MITF homodimerization, bead proximity signal. inhibition, % at 2.6 µM. actives 0.91% (n = 650,000). AID 1259374; in the data active means inhibition above about 50%
Target sequence (O75030 whole entry, looked up): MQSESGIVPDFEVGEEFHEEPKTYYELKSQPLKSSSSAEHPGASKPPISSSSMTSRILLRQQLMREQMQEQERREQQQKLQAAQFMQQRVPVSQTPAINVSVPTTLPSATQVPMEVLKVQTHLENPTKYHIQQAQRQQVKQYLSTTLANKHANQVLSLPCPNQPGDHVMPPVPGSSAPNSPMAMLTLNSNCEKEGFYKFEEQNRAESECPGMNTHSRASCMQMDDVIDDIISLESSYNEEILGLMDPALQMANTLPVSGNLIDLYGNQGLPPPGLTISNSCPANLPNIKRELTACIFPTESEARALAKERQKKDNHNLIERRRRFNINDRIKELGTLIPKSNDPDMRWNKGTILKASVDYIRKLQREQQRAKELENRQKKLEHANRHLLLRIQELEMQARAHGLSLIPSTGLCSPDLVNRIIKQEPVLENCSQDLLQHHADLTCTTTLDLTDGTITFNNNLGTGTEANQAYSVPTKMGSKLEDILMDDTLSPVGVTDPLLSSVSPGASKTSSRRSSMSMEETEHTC
GPR151 confirm: confirmation of human GPR151 activators | shares compounds with GPR151 ag | GPR151 PathHunter beta-arrestin cells, luminescence, 90 min; % of EA-reagent control over plate median | activation, % at 11.2 µM | 6,700 tested, under 10 active | AID 1508609;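 active means mean percent activation across replicates above the confirmation screen cutoff of 4.91%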
GPR119 counter: GPR119 activation, counter-screen for GPR151 activators; activation, % at 11.2 µM; shares compounds with GPR151 ag; actives 0.3% (n = 6,700); GPR119 PathHunter beta-arrestin cells, luminescence, 90 min; 0 = compound-well median, 100 = enzyme-acceptor control;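 active means mean percent activation in the counterscreen above 29.09%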;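 further: counterscreen on off-target GPR119 to flag nonselective hits from the GPR151 activator screen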
Numbers stand for hits; n = inactive; x = not tested or not shown; ! = not active in a repeat.

SMILES	FBW7 act	GPR151 ag	TEAD-YAP inh	MITF inh	GPR151 confirm	GPR119 counter
CC1=CC(C)(C)N(C(=O)CN2C(=O)CCC2=O)c2cc(C)ccc21	n	12	n	n	n	n
Cc1cccc(NC(=O)N2CCC(NC(=O)C3CCCCC3)CC2)c1	n	5.9	n	n	n	n
COc1ccc(NC(=O)C2(c3ccc([N+](=O)[O-])cc3)CCCC2)cc1	n	n	n	n	x	x
COC(=O)c1cc(OC)c(OC)cc1NC(=O)c1ccccc1C	n	9.7	n	n	n	n
CCC(C)C1N=C2c3ccccc3N=C(SCc3cccc(F)c3)N2C1=O (stereo not drawn)	n	5.2	n	n	n	n
CC1=C(C(=O)NC2CCCC2)C2(CCCCCC2)OC1=O	n	n	n	n	x	x
Cc1csc(SCC(=O)Nc2ccccn2)n1	n	6.2	n	n	n	n
CC(C)(C)Cc1nnc(NC(=O)c2ccccc2[N+](=O)[O-])s1	n	13	n	n	n	n
CCn1c(SCC(=O)N/N=C(/C)c2ccc(OC)cc2)nc2ccccc21	n	6.8	n	n	n	n
COc1ccc(CNc2ccc3ncc(-c4ccc(O)c(OC)c4)n3n2)cc1	n	n	n	n	x	x
CC(C)CCn1c(=O)c2cccnc2n(Cc2cccc(F)c2)c1=O	n	12	n	n	n	n
Cc1cc(SCc2ccccc2Cl)nc(=O)[nH]1	n	7.6	n	n	n	n
CC(=O)Nc1cccc(NC(=O)CSc2ccc3nc(-c4ccccc4)cn3n2)c1	n	n	n	n	x	x
CCCCN(Cc1ccccc1)c1ncnc(N)c1[N+](=O)[O-]	n	n	n	n	x	x
COc1ccccc1CN1CCC2(CCC(CNC(=O)c3ccn(C)n3)O2)CC1 (stereo not drawn)	n	6.4	n	n	n	n
Cc1cccc(NC2SC(=O)N(c3ccc(F)cc3)C2=O)c1 (stereo not drawn)	n	5.6	n	n	n	n
Cc1scc(C(=O)N2CCN(c3ncccn3)CC2)c1-c1ccccc1	n	n	n	n	x	x
c1cncc(-c2noc(C34CC5CC(CC(C5)C3)C4)n2)c1	n	6.9	n	n	n	n
CCC(Sc1nc2nc(C)c(Cc3ccc(F)cc3Cl)c(C)n2n1)C(=O)Nc1ccccc1OC (stereo not drawn)	n	5.4	n	n	n	n
CC(C)(C)C1CCC2(CC1)N=C(c1cccc(F)c1)C(=O)N2 (stereo not drawn)	n	n	n	n	x	x
CCCOc1ccc(NC(=O)C2CC(=O)N(c3ccc(F)cc3)C(=NCCc3ccc4c(c3)OCO4)S2)cc1 (stereo not drawn)	n	n	n	n	x	x
O=C(Nc1nc2ccccc2[nH]1)c1cccc(Br)c1	n	n	n	n	x	x
COc1ccccc1CN1C[C@@H]2C[C@@H](c3cccc(SC)c3)N3CCC[C@@]23C1=O	n	6.5	n	n	n	n
O=[N+]([O-])c1ccc(Cl)cc1NCCOCC(F)(F)F	n	5.2	n	n	n	n
COc1ccc(CN2C[C@@H]3C[C@@H](c4ccccc4C)N4CCC[C@@]34C2=O)cc1	n	n	n	n	x	x
SMILES	FBW7 act	GPR151 ag	TEAD-YAP inh	MITF inh	GPR151 confirm	GPR119 counter
Cc1ccccc1CN1C(=O)CSc2ccc(C(=O)N3CCOCC3)cc21	n	n	n	n	x	x
C=CCOC(=O)COc1ccc2c(CCC)cc(=O)oc2c1	n	5.8	n	n	n	n
CCOc1cc(C=C2C(=O)NC(=O)NC2=O)ccc1OC	n	n	n	n	x	x
CN1CCC(Oc2ccnc(C(=O)Nc3ccc4[nH]ncc4c3)c2)CC1	n	n	n	n	x	x
COC(=O)CN1C(=O)C2(OCCCO2)c2cc(C)ccc21	n	n	n	n	x	x
O=C(O)C1CCC(N2C(=O)c3cccc([N+](=O)[O-])c3C2=O)CC1 (stereo not drawn)	n	5.2	n	n	n	n
CC[n+]1c(/C=C2\Sc3ccccc3N2C)ccc2cccc(C)c21	n	5.4	87	n	n	n
CCOC(=O)c1sc(=NC(=O)c2cccc3ccccc23)n(C)c1C	n	7.8	n	n	n	n
COc1ccc(-c2cc(C(F)(F)F)n3nc(C(=O)Nc4ccccc4C(F)(F)F)c(Cl)c3n2)cc1OC	n	6.0	n	n	n	n
CCOC(=O)N1CCN(C(=O)CN2C(=O)CC(C)(C)S(=O)(=O)c3ccccc32)CC1	n	5.9	n	n	n	n
Cc1c(-n2c(SC/C=C\Cl)nc3ccccc3c2=O)c(=O)n(-c2ccccc2)n1C	n	n	n	n	x	x
Fc1ccc(C(c2nnnn2Cc2ccco2)N2CCN(Cc3ccccc3)CC2)cc1 (stereo not drawn)	n	5.8	n	n	n	n
CC(=O)Nc1ccc(Nc2cc(C)nc(NCCCN3CCCC3=O)n2)cc1	n	5.6	n	n	n	n
O=C(NCCc1ccc(Cl)cc1)c1cc(Sc2ccccc2Cl)nc2ccccc12	n	n	n	n	x	x
O=C(CN1C(=O)c2ccccc2C1=O)Nc1ccc2c(c1)C(=O)NC2=O	n	n	n	n	x	x
CCCCOc1ccc(CSc2nncn2N)cc1[N+](=O)[O-]	n	5.1	n	n	n	n
CC1CN(Cc2ccc(Cl)cc2)CC(C)O1 (stereo not drawn)	n	n	n	n	x	x
Cc1ccc(S(=O)(=O)C(CNC(=O)C(C)C)c2cccs2)cc1 (stereo not drawn)	n	n	n	n	x	x
C[C@@H](NCCc1ccc(O)cc1)[C@@H](O)c1ccc(O)cc1	n	6.4!	n	n	n	n
CCOC(=O)C1=C(C)N=c2s/c(=C\c3ccc(OCCOc4ccccc4)c(OC)c3)c(=O)n2C1c1ccc(OC)cc1 (stereo not drawn)	n	n	n	n	x	x
Cc1ccc(C(=O)Oc2ccc(NC(=O)Cn3cnc4ccccc4c3=O)cc2)cc1	n	n	n	n	x	x
CN1CCN(C(=S)SCCN2CCCC2=O)CC1	n	n	n	n	x	x
CCOc1ccc(C(=O)NCCn2cc(SC(=N)N)c3ccccc32)cc1	n	5.0	n	n	n	n
FC(F)(F)c1cccc(CNc2nc(N3CCOCC3)nc3nc[nH]c23)c1	n	n	n	n	x	x
O=C(NC(=O)c1ccccc1)Nc1ccc(Br)cc1	n	6.1	n	n	n	n
SMILES	FBW7 act	GPR151 ag	TEAD-YAP inh	MITF inh	GPR151 confirm	GPR119 counter
COc1cc(NC(=O)/C=C/c2ccco2)ccc1NC(=O)c1ccco1	n	n	n	n	x	x
CCOc1ccc(/C=N/NC(=O)C(O)c2ccccc2)c(O)c1 (stereo not drawn)	n	5.8	n	n	n	n
CCc1c(C)sc(NC(=O)c2cc3nc(-c4ccc(OC)cc4)cc(C(F)(F)F)n3n2)c1C#N	n	n	n	n	x	x
Cc1ccc(-n2nc3c(c2NC(=O)c2ccc(Cl)c([N+](=O)[O-])c2)CS(=O)C3)c(C)c1 (stereo not drawn)	n	n	n	n	x	x
CC(C)(C)C(=O)Nc1ccc(C(=O)Nc2cccc(C(=O)O)c2)cc1	n	n	n	n	x	x
CCOC(=O)c1c(NC(=O)CSc2nc3ccccc3[nH]2)sc2c1CCCC2	n	6.3	n	n	n	n
COc1cc(Cl)cc(/C=C2\C(=O)NN(c3ccccc3)C2=O)c1O	n	5.7	n	n	n	n
NC(=O)C1CCN(CC(=O)NC(c2ccccc2)c2ccccc2)CC1	n	n	n	n	x	x
